Rows were chosen to be rich in hits. Some 4.3% of all compounds tested hit in one or more screens of this group.
GRIN3A LBD mod: modulates the human NR3A ligand-binding domain | NR3A LBD differential scanning fluorimetry, Tm shift; 0% = protein alone, 100% = glycine-bound protein | Tm shift relative to glycine control, % at 25 µM | actives 2.5% (n = 340,000) | AID 1259313;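 active = melting temperature shift of at least 10% of the positive control shift, at one fixed dose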
ADAM17 inh: ADAM17 inhibition, QFRET primary screen | P78536 | recombinant ADAM17, EDANS/DABCYL FRET peptide cleavage | inhibition, % at 6.95 µM | actives 0.83% (n = 370,000);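 active = inhibition above the mean of compounds lying between control limits plus 3 SD, set per campaign, cut at about 8.5% in these data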;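 also: 0% = DMSO-only wells as the low control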
Target sequence (P78536 215-824 limits assumed): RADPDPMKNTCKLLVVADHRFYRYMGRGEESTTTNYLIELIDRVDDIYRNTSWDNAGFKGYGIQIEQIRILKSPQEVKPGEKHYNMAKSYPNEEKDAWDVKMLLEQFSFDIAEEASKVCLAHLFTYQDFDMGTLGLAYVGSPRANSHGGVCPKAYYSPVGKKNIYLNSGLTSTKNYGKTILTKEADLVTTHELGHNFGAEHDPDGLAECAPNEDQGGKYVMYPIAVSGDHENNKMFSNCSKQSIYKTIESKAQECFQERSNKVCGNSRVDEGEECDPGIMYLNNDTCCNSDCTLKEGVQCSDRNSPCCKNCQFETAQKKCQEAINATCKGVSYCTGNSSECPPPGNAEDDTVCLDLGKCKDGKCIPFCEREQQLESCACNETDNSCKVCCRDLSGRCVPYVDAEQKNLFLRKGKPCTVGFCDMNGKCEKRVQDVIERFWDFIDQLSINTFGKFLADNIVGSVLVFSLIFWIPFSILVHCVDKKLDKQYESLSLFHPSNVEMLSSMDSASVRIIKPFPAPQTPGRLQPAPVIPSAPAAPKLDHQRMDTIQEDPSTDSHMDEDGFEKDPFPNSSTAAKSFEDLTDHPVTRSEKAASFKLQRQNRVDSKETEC
HGIII-sPLA2 inh: Blocks human group III sPLA2 activity; inhibition, % at 12.2 µM; QFRET BODIPY PC-A2 liposome hydrolysis, fluorescence; actives 0.56% (n = 370,000); Q9NZ20;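 active = inhibition above mean plus 3 SD of compounds lying within the high and low control bounds, cut at about 19% in these data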;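 also: 0% = median of test compound wells and 100% = no enzyme DMSO wells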
ADAM10 inh: inhibitors of human ADAM10; O14672; recombinant ADAM10, EDANS/DABCYL FRET peptide cleavage, 3 h; inhibition, % at 7 µM; actives 0.62% (n = 370,000); AID 720582;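 active = inhibition above a per-campaign cutoff equal to the mean of compounds falling between control-based bounds plus 3 SD, cut at about 20% in these data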;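 also: 0% = DMSO wells while the 100% control is not disclosed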
FAS-TE inh: blocks the thioesterase domain of human fatty acid synthase | recombinant FAS-TE, OMFH fluorogenic substrate, fluorescence endpoint | inhibition, % at 15 µM | actives 0.67% (n = 360,000) | AID 602261;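 active = compounds whose normalised, plate-corrected inhibition of enzyme fluorescence in the single-dose primary screen is 50% or more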;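 also: 0% = DMSO with enzyme and 100% = substrate without enzyme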
* = called active by the depositor; nt = not tested or not shown.

SMILES	GRIN3A LBD mod	ADAM17 inh	HGIII-sPLA2 inh	ADAM10 inh	FAS-TE inh
Cc1ccc(-c2nc3ccc([N+](=O)[O-])cc3[nH]2)cc1	24.7*	-0.1	-7.8	6.4	20.2
Cc1ccccc1NC(=O)CN1C(=O)CSc2ccc(S(=O)(=O)N3CCCCC3)cc21	0.0	1.0	-3.5	-1.4	3.3
CCn1c(=S)[nH]c2scc(-c3cccs3)c2c1=O	-4.9	5.2	17.7	1.5	-5.2
CCOC(=O)c1c[nH]c(=S)n(-c2ccccc2)c1=O	12.9*	2.3	7.0	4.7	-8.0
O=C(OCC#CCSc1nnc(-c2cccc3ccccc23)o1)c1ccc(F)nc1	nt	-18.2	-6.6	-60.5	nt
CC(=O)Nc1cccc(NC(=O)CSc2nnc(NC(=O)c3ccco3)s2)c1	11.4*	-4.1	5.2	-16.5	-2.7
Cc1cccc2cc(CN(Cc3ccc(F)cc3)C(=O)C(F)(F)F)c3nnnn3c12	-5.0	-3.5	3.3	-3.2	31.9
O=C(N/N=C/c1ccccc1O)c1ccc2c(c1)OCO2	nt	-20.4	12.6	-47.9	1.7
O=C(NC1CCCCN(Cc2ccc(Cl)cc2)C1=O)c1ccc(F)c(F)c1 (configuration not stated)	nt	-4.2	5.1	-0.9	nt
COCc1nnc(NC(=O)c2ccc(NC(C)=O)cc2)s1	23.7*	4.1	12.6	4.0	-6.6
COCCN=C1Sc2ccccc2[C@@H]2C[C@H]3[C@H](CON3C)CN12	nt	-0.5	-2.2	-8.7	nt
Cc1cc(Cl)ccc1NC(=O)CN1CCCC1	1.4	0.3	-2.3	-0.4	-3.4
O=C(Cc1cccs1)Nc1nc2c(ccc3ccccc32)s1	10.8*	-0.9	-22.0	6.4	26.6
COC(=O)C1CN(Cc2cn(Cc3ccc(OC)cc3)nn2)CCS(=O)(=O)N1Cc1ccc(C)cc1 (configuration not stated)	nt	-2.8	-5.2	-3.6	nt
COc1cccc(/C=C/C(=O)Nc2ccc(C(=O)Nc3cccc(S(N)(=O)=O)c3)cc2)c1OC	38.9*	-171.9	-9.9	-390.6	0.7
O=C(NCc1ccco1)C1CCCN(S(=O)(=O)c2ccccc2[N+](=O)[O-])C1 (configuration not stated)	nt	0.7	7.1	-5.0	nt
COc1cccc(NC(=O)c2ccccc2Oc2ccccc2)c1	0.3	7.9	-13.5	15.4	19.5
CC(=O)Nc1ccc(/C=C/c2nc3ccccc3o2)cc1	7.1	-18.0	-4.7	-40.3	1.0
CCOc1ccc(-c2cc(C(=O)OC)c3n(c2=O)CCC3)cc1	nt	-90.0	-3.2	-309.8	nt
O=C(OCC(=O)C12CC3CC(CC(C3)C1)C2)c1ccc(O)cc1O	28.6*	3.0	-31.6	6.2	17.9
Nc1nonc1-n1nnc(C(=O)N/N=C/c2cccc(O)c2)c1CN1CCCC1	11.9*	-1.9	-20.9	-7.1	-4.7
NC(=S)N/N=C/c1ccc(C23CC4CC(CC(C4)C2)C3)cc1	10.3*	nt	nt	nt	nt
CCCCCN(C(=O)CCC(=O)OC(C)C(=O)Nc1cccc(C#N)c1)c1c(N)n(CCCC)c(=O)[nH]c1=O (configuration not stated)	18.1*	-0.4	-7.9	-130.6	11.0
CCOc1ccc(NC(=O)COC(=O)Cc2ccsc2)cc1	34.5*	-3.4	0.6	-8.8	-1.4
O=C(c1ccccc1)N1CCN=C1SCc1ccc([N+](=O)[O-])cc1	24.2*	2.7	-1.7	2.2	-2.9
SMILES	GRIN3A LBD mod	ADAM17 inh	HGIII-sPLA2 inh	ADAM10 inh	FAS-TE inh
CC(C)C[C@@H](CN1CCCC1CN1C(=S)NC[C@@H]1Cc1ccc(O)cc1)N1C[C@H](Cc2ccc(O)cc2)N(CC2CCCCC2)C1=S (some centres not stated)	33.2*	5.0	-18.0	4.3	-51.6
O=C(OC12CCCN(C1)/C(=C/c1ccccc1)C2)C1CCCC1 (configuration not stated)	nt	-2.5	0.1	-7.9	nt
O=C1C2C3c4ccccc4C(c4ccccc43)C2C(=O)N1c1nc(-c2ccccc2)cs1 (configuration not stated)	-8.8	-5.0	-3.5	-6.0	39.6
COc1ccc(S[C@]2(C(=O)N(C)C)CC(=O)N(c3ccccc3)[C@@H]2c2ccc(OC)cc2)cc1	nt	0.5	-9.9	3.6	nt
COc1cccc(-c2cc(C(=O)Nc3ccncc3)c3ccccc3n2)c1	-7.0	-2.1	-16.0	-2.9	2.1
O=C1C(Cl)=C(Nc2ccccc2O)C(=O)N1CCc1ccccc1	-6.3	15.8*	-0.1	32.8*	-16.1
COc1ccc(OC)c(/C=N/NC(=O)c2[nH]ncc2Br)c1	21.2*	-136.1	-10.8	-373.4	-44.7
Nc1n[nH]c(C2CC2)c1N=Nc1ccc(Cl)cc1	10.9*	3.6	3.2	7.2	10.0
O=C(c1ccc(Cl)cc1)N1CCN(c2cccc3[nH]ccc23)CC1	15.4*	-2.0	-28.9	3.1	2.8
Cc1cnn(-c2ccccc2)c1NC(=O)COCc1ccccc1	nt	1.4	-0.8	4.4	nt
Cn1nnnc1SC(C(=O)Nc1cccc(C(F)(F)F)c1)c1ccccc1 (configuration not stated)	13.1*	8.2	-46.1	7.0	26.2
Cc1noc(C)c1C(=O)OCC(=O)NC1CC1	16.3*	-6.6	7.6	3.2	-9.7
COc1cc(-c2nc(C(=O)NC3CCN(Cc4ccccc4)CC3)cc3c2[nH]c2ccccc23)cc(OC)c1OC	-6.3	nt	nt	nt	77.2*
O=C(CNS(=O)(=O)c1cccs1)N1CCN(c2ncccn2)CC1	nt	-0.7	1.5	-9.5	nt
COc1ccccc1-c1ccc([C@@H]2C[C@H]3[C@H](CON3C)CN2CC2CCCCC2)cc1	nt	6.8	7.4	1.6	nt
O=C(N/N=C/c1cc2c(cc1Br)OCO2)c1ccccn1	-1.3	-0.9	-2.0	-8.6	-2.1
O=C(Nc1ccccc1)Nc1ccc2c(c1)CCC2	11.4*	4.0	-11.3	2.9	3.3
CCOC(=O)Cn1c(=NC(=O)c2cc(-c3cccs3)nc3ccccc23)sc2cc(S(N)(=O)=O)ccc21	26.1*	-23.4	-7.2	-72.7	1.2
COc1ccc(NC(=O)Nc2nnc(-c3ccco3)s2)cc1	6.2	-0.9	-4.7	3.5	1.1
CN(N=O)c1ccc(CC2CCc3ccccc32)cc1 (configuration not stated)	15.4*	-4.1	15.3	3.2	23.4
COc1cccc(NC(=O)CSc2nnc(NC(=O)c3ccco3)s2)c1	7.0	2.3	-5.4	-1.9	-6.9
O=C(COC(=O)/C=C/c1ccccc1)Nc1ccc2c(c1)OCCO2	2.4	-3.6	-2.5	-3.3	6.4
Cc1[nH]c2ccccc2c1C1=NNC(=Nc2ccc(F)cc2)SC1	12.0*	-1.0	-14.7	-3.8	-32.8
CN(CC(=O)Nc1ccc(S(=O)(=O)N2CCCC2)cc1)Cc1ccc(Cl)cc1Cl	-11.4	4.5	-25.3	5.9	41.9
CCC(NC(=O)c1ccc2c(ccn2Cc2cccc(-c3ccc(C(=O)O)cc3)c2)c1)c1ccccc1 (configuration not stated)	nt	-2.6	-26.5	11.3	nt
O=[N+]([O-])c1cccc(OC[C@@H](O)CN2CCC(C(O)(c3ccccc3)c3ccccc3)CC2)c1	nt	2.8	-10.3	3.6	nt
COC(=O)[C@H](CCSC)NC(=O)Cn1cnc(C(=O)Nc2ccc(C)c(C)c2)n1	12.7*	-0.8	-0.5	4.3	-4.5

From PubChem
